From the supplement of paper PMC10981050
Structures can show the parent of a compound that is named as a salt.

What follows are compounds tested on OCI-AML2 (assay: cell viability relative to vehicle control; higher = less cytotoxic). Settings: 10 µM; SRSF2 genotype: P95H/wt.
Summary of the method: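 CRISPR-edited SRSF2 P95 mutant and isogenic wild-type clones of four leukaemia lines were screened against Selleck bioactive, kinase and epigenetic probe libraries, with identity-inconsistent compounds removed. Compounds were acoustically dispensed into 384-well plates at a single 10 µM dose, with 2000 cells in 50 µL medium per well. After 48 h, supernatant was removed and CellTiter-Glo luminescence was read. Viability was expressed as percent of the on-plate DMSO vehicle control, analysed in Genedata Screener.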

Row | Compound | cell viability [%]
1 | COc1cc2c(cc1OC)[C@@H](Cc1ccc(O)c(Oc3cc4c(cc3OC)CCN(C)[C@@H]4Cc3ccc(O)cc3)c1)N(C)CC2.[O-][Cl+3]([O-])([O-])O [Liensinine perchlorate] | 51.5
2 | CC(=O)O[C@H]1C(=O)[C@@]2(C)[C@H]([C@H](OC(=O)c3ccccc3)[C@]3(O)C[C@H](O)C(C)=C1C3(C)C)[C@]1(OC(C)=O)CO[C@@H]1C[C@@H]2O | 104
3 | CC(C)[C@]12O[C@H]1[C@@H]1O[C@]13[C@]1(O[C@H]1C[C@H]1C4=C(CC[C@@]13C)C(=O)OC4)[C@@H]2O [Triptolide] | 5.79
4 | CC1=C[C@]23C(=O)[C@@H](C=C(CO)[C@@H](O)[C@]2(O)[C@H]1O)[C@H]1[C@@H](C[C@H]3C)C1(C)C [Ingenol] | 68.2

Same assay, conditions: 10 µM; SRSF2 genotype: wt/wt

Row | Compound | cell viability [%]
5 | C/C(=C\c1csc(C)n1)[C@@H]1C[C@@H]2O[C@@H]2CCC[C@H](C)[C@H](O)[C@@H](C)C(=O)C(C)(C)[C@@H](O)CC(=O)O1 [Epothilone A] | 8.21
6 | C[C@]12C=CC(=O)C=C1CC[C@@H]1[C@@H]2CC[C@@]2(C)[C@H]1CC[C@]2(C)O [Methandrostenolone] | 104
7 | C#C[C@]1(O)C=C[C@H]2[C@@H]3CCC4=CC(=O)CC[C@@H]4[C@H]3CC[C@@]21CC [Gestodene] | 94.8
8 | C/C=C\c1cc(OC)c(OC)cc1OC [Beta-Asarone] | 105
9 | Cc1c(N)nc(C(CC(N)=O)NCC(N)C(N)=O)nc1C(=O)NC(C(=O)NC(C)C(O)C(C)C(=O)NC(C(=O)NCCc1nc(-c2nc(C(=O)NCCC[S+](C)C)cs2)cs1)C(C)O)C(O[C@@H]1O[C@@H](CO)[C@@H](O)[C@H](O)[C@@H]1O[C@H]1O[C@H](CO)[C@@H](O)[C@H](OC(N)=O)[C@@H]1O)c1cnc[nH]1 (some centres undefined) [Bleomycin sulfate] | 36.8
10 | Cc1cccc(C(C)c2c[nH]cn2)c1C (centres undefined) [Medetomidine HCl] | 113
11 | CCC1(c2ccc(N)cc2)CCC(=O)NC1=O (centres undefined) [Aminoglutethimide (Cytadren)] | 108
12 | COc1cc2c(cc1O)CC1NCCc3cc(OC)c(O)c-2c31 (centres undefined) [Norisoboldine] | 99.1
13 | Cc1cccc(Cc2c[nH]cn2)c1C [Detomidine HCl] | 93.1
14 | COC1=C[C@@H]2[C@@H]3Cc4ccc(OC)c(O)c4[C@]2(CCN3C)CC1=O [Sinomenine hydrochloride] | 109
15 | CC(C)=CCCC(C)(O)C1CCC2(C)C1C(O)CC1C3(C)CCC(O)C(C)(C)C3C(OC3OC(CO)C(O)C(O)C3O)CC12C [(20R)-Ginsenoside Rh1] | 108
16 | CN(C)C(=O)Oc1ccc[n+](C)c1 [Pyridostigmine Bromide (Mestinon)] | 97
17 | C=CC1CN2CCC1CC2C(O)c1ccnc2ccccc12 (centres undefined) [Cinchonine.cdx] | 99.7
18 | CC[C@@H]1CN2CC[C@@]3(C(=O)Nc4ccccc43)[C@@H]2C[C@@H]1/C(=C\OC)C(=O)OC [Corynoxine] | 79.2
19 | C[C@@]12C[C@@H](c3ccoc3)OC(=O)[C@@H]1CC[C@]1(C)[C@H]2[C@@H]2C=C[C@@]1(O)C(=O)O2 [Columbin] | 103
20 | Nc1nc(N)nc(N)n1 [Melamine] | 97.8
21 | O=C(/C=C/c1ccccc1)OC[C@H]1O[C@@H](O[C@@H]2OC=C[C@H]3[C@H](O)[C@@H]4O[C@]4(CO)[C@@H]23)[C@H](O)[C@@H](O)[C@@H]1O [Picroside I] | 100
22 | Cc1cccc(C)c1NC1=NCCCS1 [Xylazine HCl] | 93.1

Row | Compound | cell viability [%]
23 | c1ccc2c(c1)[I+]c1ccccc1-2 [Diphenyleneiodonium chloride (DPI)] | 16.4
24 | CC(=O)OC12COC1CC(O)C1(C)C(=O)C(O)C3=C(C)C(O)CC(O)(C(OC(=O)c4ccccc4)C21)C3(C)C (centres undefined) [10-DAB (10-Deacetylbaccatin)] | 98.3
25 | COC(=O)C[C@](O)(CCC(C)(C)O)C(=O)O[C@@H]1C(OC)=C[C@]23CCCN2CCc2cc4c(cc2[C@H]13)OCO4 [Harringtonine] | 10.9
26 | c1c2c(cc3c1OCO3)-c1cc3ccc4c(c3c[n+]1CC2)OCO4 [Coptisine chloride] | 91.7
27 | O=S(=O)(CC1CS1)c1ccc(Oc2ccccc2)cc1 (centres undefined) | 14.1
28 | CC(NC(C)(C)C)C(=O)c1cccc(Cl)c1 (centres undefined) [Amfebutamone (Bupropion) HCl] | 90.5
29 | O=C1CCC[C@@H]2[C@H]3CCCN4CCC[C@@H](CN12)[C@@H]34 [Matrine ((+)-Matrine)] | 103
30 | C=C[C@H]1CN2CC[C@H]1C[C@H]2[C@H](O)c1ccnc2ccccc12 [Cinchonidine] | 92.1
31 | Cn1cc(C2=C(c3cn(C4CCN(Cc5ccccn5)CC4)c4ccccc34)C(=O)NC2=O)c2ccccc21 | 111
32 | O=C(O)CNC(=O)c1c(O)c2ccccc2n(Cc2ccccc2)c1=O | 96.5
33 | O=c1[nH]c2ccc(Cl)cc2c(N[C@@H]2CN3CCC2CC3)c1-c1nc2ccccc2[nH]1 | 0.75
34 | NCC(O)c1ccc(O)cc1 (racemic) [(+,-)-Octopamine HCl] | 97.3
35 | C=C1[C@H]2C[C@@]3([C@@H]1O)[C@@H](CC2=O)[C@]12[C@@H]4C[C@H]3[C@H]1N(CC)C[C@]4(C)CC[C@@H]2O [Songorine] | 103
36 | COc1cc2c(cc1OC)[C@@H](Cc1ccc(O)c(Oc3cc4c(cc3OC)CCN(C)[C@@H]4Cc3ccc(O)cc3)c1)N(C)CC2.[O-][Cl+3]([O-])([O-])O [Liensinine perchlorate] | 45
37 | CC(=O)O[C@H]1C(=O)[C@@]2(C)[C@H]([C@H](OC(=O)c3ccccc3)[C@]3(O)C[C@H](O)C(C)=C1C3(C)C)[C@]1(OC(C)=O)CO[C@@H]1C[C@@H]2O | 97.3
38 | CC(C)[C@]12O[C@H]1[C@@H]1O[C@]13[C@]1(O[C@H]1C[C@H]1C4=C(CC[C@@]13C)C(=O)OC4)[C@@H]2O [Triptolide] | 16
39 | CC1=C[C@]23C(=O)[C@@H](C=C(CO)[C@@H](O)[C@]2(O)[C@H]1O)[C@H]1[C@@H](C[C@H]3C)C1(C)C [Ingenol] | 79
